This is a sample that favours compounds with a hit; in the whole collection about 7.5% have one here.
B2AR arrestin = qHTS assay of beta-arrestin-biased ligands of beta2-adrenergic receptor; hit rate 0.02% among 330,000; Potency, µM (doses to about 46.1 µM), usual class: activators; beta-arrestin recruitment to beta2AR, cell-based reporter; further: nearly all actives have a fitted effect of over 65% in size
Target sequence (P07550 whole entry, looked up): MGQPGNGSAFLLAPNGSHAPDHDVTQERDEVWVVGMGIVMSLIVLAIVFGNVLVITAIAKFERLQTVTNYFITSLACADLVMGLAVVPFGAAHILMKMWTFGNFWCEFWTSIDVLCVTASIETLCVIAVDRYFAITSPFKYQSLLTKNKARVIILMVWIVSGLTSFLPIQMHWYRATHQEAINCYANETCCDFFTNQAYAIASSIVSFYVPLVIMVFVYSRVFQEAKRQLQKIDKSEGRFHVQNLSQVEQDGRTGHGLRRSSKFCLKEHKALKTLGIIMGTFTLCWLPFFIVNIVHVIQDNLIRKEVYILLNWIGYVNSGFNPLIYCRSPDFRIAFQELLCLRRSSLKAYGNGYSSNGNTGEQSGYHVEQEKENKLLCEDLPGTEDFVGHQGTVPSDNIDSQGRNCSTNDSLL
RORg inh = qHTS for inhibitors of ROR gamma transcriptional activity; Nuclear receptor ROR-gamma (Mus musculus), P51450; Drosophila S2 Gal4-RORgamma UAS-luciferase reporter, 20 h; Potency, µM (highest dose often 53.6 µM), hits mostly inhibitors; hit rate 5.4% among 310,000; AID 2551, 2010; further: nearly all actives have a fitted effect of over 60% in size
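Luciferase reporter read in Schneider cells carrying Gal4-RORγ (mouse) and UAS-Photinus luciferase; cells given compound 1 h before 700 uM copper sulfate induction, then incubated 20 h at ambient temperature.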
ELG1 DNA repair = qHTS screen for small molecules that inhibit ELG1-dependent DNA repair in human embryonic kidney (HEK293T) cells expressing luciferase-tagged ELG1. HEK293T ELG1-luciferase reporter, luminescence, 16 h; DNA damage induced by 5-fluorouridine. Potency, µM (doses to about 46.1 µM), most hits filed as inhibitors. hit rate 2.3% among 330,000; further: nearly all actives have a fitted effect of over 55% in size
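Step one: seed 2,000 cells per well. Step two: pin-transfer compound or DMSO alongside 5-fluorouridine. Step three: incubate 16 hr, 37 °C, 5% CO2. Step four: add ONE-Glo, wait 30 min, read luminescence.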
VP16 counter = VP16 counterscreen qHTS for inhibitors of ROR gamma transcriptional activity; Drosophila S2 Gal4-VP16 UAS-luciferase, luminescence, 20 h; Potency, µM (titrated, usually from 53.6 µM), hits mostly inhibitors; hit rate 3.5% among 310,000; AID 2546, 2010;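 further: Gal4-VP16 expression switched on by copper sulfate through the metallothionein promoter; nearly all actives have a fitted effect of over 50% in size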
TSHR antagonist = Antagonists of the Thyroid Stimulating Hormone Receptor: HTS campaign; AID 504810, 2011; hit rate 0.2% among 330,000; TSHR-expressing cells, TSH-stimulated cAMP HTRF, 2 h; stronger effect = lower value; activity change, negative = inhibition, % at 11.5 µM;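 active means activity change below a set negative limit, meaning inhibition stronger than a set level, cut at about -70% in these data; inconclusive means activity change between two set negative limits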
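Freshly harvested TSHR cells receive pin-tooled compound, then EC80 TSH at 4nM final. After 2 hours at 37 deg C, antibody in lysis buffer and cAMP-d2 are added; 30 minutes at ambient temperature precede the HTRF read.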
A number is an active result; i = inactive; ? = inconclusive; nt = no result shown; [ ] = another dose, or the depositor's remark. Unless noted, the call rests on the fitted dose curve; in most records, active means well fitted curve in the direction sought with a large enough effect; inconclusive means small, poorly fitted or top-dose-only effect, or another doubt; inactive means no such curve, though single readings can be large; an effect the other way counts as inactive or inconclusive.

SMILES | B2AR arrestin | RORg inh | ELG1 DNA repair | VP16 counter | TSHR antagonist
COc1ccccc1NS(=O)(=O)c1cccc(C(=O)N/N=C/c2ccc(N3CCOCC3)cc2)c1 | i | i | i | i | i
COc1ccc2[nH]c(-c3ccc(F)cc3F)cc(=O)c2c1 | nt | i | nt | i | nt
O=C(NC(=S)Nc1ccc(N2CCOCC2)c(Cl)c1)c1cccs1 | i | ? | i | 14µM | i
CN(Cc1ccccc1Cl)C(=O)c1cc2ccccc2o1 | i | i | i | i | -102
COCCn1c(=S)[nH]c2cc(C(=O)N3CCN(c4cccc(Cl)c4)CC3)ccc2c1=O | i | 11.2µM | ? | ? | i
COCCN(CCOC)S(=O)(=O)c1ccc(C(=O)Nc2nnc(C)o2)cc1 | i | 10µM | ? | ? | i
Cc1c(O)ccc2c1OCO2 | nt | i[10 µM] | nt | i[10 µM] | nt
CCOc1ccccc1-c1nnc2n1N=C(c1c(OC)cccc1OC)CS2 | nt | i | nt | i | nt
Cc1ccc(C(=O)CNc2ccc(C)cc2C)cc1 | i | i | ? | i | i
CNC(=S)N(CCc1c(C)[nH]c2ccc(C)cc12)Cc1cccnc1 | i | i | i | i | i
Fc1cccc(NC(=S)NCc2ccccc2Cl)c1 | i | 7.1µM | i | 11µM | i
CCOC(=O)C(=Cc1ccc(-n2ccnc2)cc1)C(=O)OCC | i | ? | ? | ? | i
Cc1ccc(-c2nnc(N3CCC(C)CC3)c3ccccc23)cc1C | i | 20µM | ? | 18µM | i
COc1cccc(NC(=O)CSc2nc3c([nH]c4ccccc43)c(=O)n2C)c1 | i | i | ? | i | i
CN1C(=O)C(CC(=O)O)S/C1=N\N=C\c1ccc(O)cc1O (stereo unspecified) | i | ? | i | 20µM | i
CCOC(=O)c1c(C)[nH]c(N=Nc2ccc(OC)cc2)c1C | i | i | ? | i | i
N#CC[n+]1cc(-c2ccc(Cl)cc2)n2c1CCC2 | i | i | i | i | i
NCCC[C@@H](CC(=O)N[C@@H]1CCCC[C@H]1C(=O)N[C@H](CC(=O)N[C@@H](CCC(=O)O)CC(=O)O)Cc1c[nH]c2ccccc12)NC(=O)C[C@H](CO)NC(=O)[C@@H]1CNCC[C@H]1N | nt | i | nt | i | nt
O=S(=O)(c1ccccc1Br)N(Cc1ccccc1)Cc1ccco1 | nt | i | nt | i | nt
CCn1c(-c2nn(C)c(C)c2Cl)n[nH]c1=S | i | ? | ? | ? | i
O=C(NNc1ccccc1F)C1CCC1 | i | ? | 16.4µM | i | i
CC(=O)OC[C@@H]1O[C@@H](O/N=C2/C[C@@H](O)[C@@H](O)[C@@H]3[C@@H]4C(=O)N(Cc5ccccc5)C(=O)[C@H]4CC[C@@H]23)[C@H](OC(C)=O)[C@H](OC(C)=O)[C@@H]1OC(C)=O | nt | i[10 µM] | nt | i[10 µM] | nt
CC(C)OCCCNC(=O)c1cc(S(=O)(=O)N2CCc3ccccc32)cn1C | i | i | i | i | i
C=C[C@@]1(C)CC(=O)[C@@]2(O)[C@@]3(C)[C@@H](O)CCC(C)(C)[C@@H]3[C@H](O)[C@H](OC(C)=O)[C@@]2(C)O1 | nt | i | nt | i | nt
CC(=O)Nc1ccc(S(=O)(=O)NCCC(=O)OCC(=O)NNC(=O)c2ccccc2)cc1 | i | nt | i | nt | i
SMILES | B2AR arrestin | RORg inh | ELG1 DNA repair | VP16 counter | TSHR antagonist
CCOc1ncccc1C(=O)Nc1cc(S(=O)(=O)N(CC)CC)ccc1N1CCOCC1 | i | nt | 5.2µM | nt | nt
CCCCNC(=O)C(c1ccc(OCC(=O)OC)c(C(=O)OC)c1)N(Cc1ccccn1)C(=O)CCCCCN1C(=O)NC(c2ccc(-c3ccccc3)cc2)C(C(=O)OCc2ccccc2)=C1C (stereo unspecified) | nt | i | nt | i | nt
CCOc1ccccc1N1CCN(c2ncnc3scc(-c4ccc(OC)cc4)c23)CC1 | i | i | 14.6µM | i | i
CCN(CC)S(=O)(=O)c1ccc(/C(O)=C(\C#N)c2nc3ccccc3n2C)cc1 | i | 2.8µM | ? | 5.6µM | i
S=c1nc(C2CC2)[nH]c2ccccc12 | i | 3.55µM | i | 5.62µM | i
C[C@@H]1CC2(OC[C@]3(C)O[C@H]23)O[C@H]2C[C@@]3(C)[C@@H]4CC[C@H]5C(C)(C)C(O[C@@H]6OC[C@@H](O)[C@H](O)[C@H]6O)CC[C@@]56C[C@@]46CC[C@]3(C)[C@@H]12 (stereo partly specified) | nt | i | nt | i | nt
CCOC(=O)c1sc2nc(C)nc(NCc3cccnc3)c2c1C | i | i | 14.6µM | i | i
CC(C)(C)OC(=O)CNC(=O)c1[nH]cnc1C(=O)Nc1ccc(CNC(=O)OC(C)(C)C)cc1 | i | 11µM | ? | ? | i
O=C(c1ccccc1)c1ccccc1N1C(=O)C=CC1=O | i | 5µM | ? | 7.1µM | i
COc1ccccc1-c1noc(-c2ccccc2)n1 | i | i | ? | i | i
COc1cc(NC(=O)c2cc([N+](=O)[O-])ccc2NC(=O)CNC2CCCCC2)cc(OC)c1 | i | i | 21µM | i | i
Cc1cc(-c2ccc(C)c(S(=O)(=O)N3CCN(c4ccccn4)CC3)c2)on1 | i | i | ? | i | i
CCCCCc1cc(O)c2c(C)cc(=O)oc2c1 | i | 3.2µM | i | 11µM | i
CC1CN(S(=O)(=O)c2cccc(C(=O)NCC3COc4ccccc4O3)c2)CC(C)O1 (stereo unspecified) | i | nt | ? | nt | i
C[C@H](NC(=O)C1CCN(S(=O)(=O)c2ccccc2)CC1)C(=O)NCc1ccccn1 | i | i | i | i | i
O=C1N[C@@H]2[C@H](CCCCC(=O)Oc3ccc([N+](=O)[O-])cc3)SC[C@H]2N1 | nt | i | nt | i | nt
COc1cccc(/C=N/Nc2nc(N3CCCC3)nc(N3CCCC3)n2)c1O | i | 10µM | 15µM | ? | i
CC(Oc1ccc(Cl)cc1)C(=O)Nc1nccs1 (stereo unspecified) | i | 14µM | i | i | i
Oc1ccccc1Nc1nc(NCc2ccccc2)c2ccccc2n1 | i | ? | ? | 22.4µM | i
COc1ncc2nc(-c3cccc(C#N)c3)c(=O)n(CCC#N)c2n1 | nt | i | nt | i | nt
COC(=O)c1ccc(OC)c(CN2CCCN(Cc3ccc(F)cc3)S2(=O)=O)c1 | i | i | 13µM | i | i
CN(C(=O)COc1ccccc1C(=O)NCCOc1ccccc1)c1ccccc1 | i | ? | 10µM | 7.9µM | i
COC(=O)N/N=C/c1ccccc1Cl | i | i | i | i | i
C#CCn1c(=NC(=O)c2ccc(Cl)s2)sc2cccc(OC)c21 | i | 2.24µM | ? | i | i
CCCn1c(C(C)Nc2nc(-c3ccc(C)cc3)cs2)nc2ccccc21 (stereo unspecified) | i | 5.62µM | i | 17.8µM | i
COc1ccc(OC)c(NC(=O)c2cn(C)c(=O)c3cc(OC)c(OC)cc23)c1 | i | i | 21µM | i | i

Compound activity: PubChem, National Center for Advancing Translational Sciences (NCATS)
